Experiment [1] has as its target Androgen receptor (Homo sapiens) (UniProt P10275). Briefly: ATG_AR_TRANS: Attagene TRANS-FACTORIAL HepG2 Assay for human Androgen Receptor (AR) (AID 2282973). To be noted: HepG2 Attagene TRANS-FACTORIAL AR reporter transcription. The gist of the method:
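Transfected HepG2, 24 h treatment, chimeric NR-Gal4 driving GAL4-UAS reporters. mRNA induction by RT-PCR/capillary electrophoresis fluorescence; DMSO as negative control and baseline.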

Experiment [2] deals with human Acetylcholinesterase (AChE), ACHE (gene 43) (UniProt P22303). Briefly: NVS_ENZ_hAChE: NovaScreen (NVS) Enzymatic Assay for human Acetylcholinesterase (AChE) (AID 2283129). The method, boiled down:
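Cell-free colorimetric enzyme-activity assay; compounds read 0.33 hour after dosing, loss of signal vs DMSO baseline. Primary screen in duplicate at 25 uM single concentration, with active compounds retested in concentration series.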

The target of experiment [3] is human Raf-1 Proto-Oncogene, serine/threonine Kinase (RAF1), RAF1 (gene 5894) (UniProt P04049). The experiment in a line: NVS_ENZ_hRAF1: NovaScreen (NVS) Enzymatic Assay for human Raf-1 Proto-Oncogene, serine/threonine Kinase (RAF1) (AID 2283216). The gist of the method:
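Cell-free recombinant kinase with specific fluorescent substrate, product separated by electrophoretic mobility shift; read 1 h after dosing. Primary screen at 25 uM in duplicate; hits then run in concentration-response up to 50 uM, fitted as loss of signal versus DMSO.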

Experiment [4] deals with Voltage-dependent N-type calcium channel subunit alpha-1B (Rattus norvegicus) (UniProt Q02294). Briefly: NVS_IC_rCaChN: NovaScreen (NVS) Ion Channel Assay for rat Calcium Channel, Type N (CaChN) (AID 2283317).
The target in experiment [5] is rat CYP1A2, Cyp1a2 (gene 24297) (UniProt P04799). Briefly: NVS_ADME_rCYP1A2: NovaScreen (NVS) CYP450-related Enzyme Activity (ADME) Assay for rat CYP1A2 (AID 2283115). The gist of the method: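 Cell-free recombinant rat enzyme with fluorogenic substrate, read by fluorescence intensity 1 hour after dosing. Loss of signal versus acetonitrile negative control; primary screen at 10 uM in duplicate, actives followed in concentration series.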

For experiment [6], the target named is rat Oxytocin Receptor (OXT), Oxtr (gene 25342) (UniProt P70536). Briefly: NVS_GPCR_rOXT: NovaScreen (NVS) G Protein-Coupled Receptor Assay for rat Oxytocin Receptor (OXT) (AID 2283330). The method, boiled down: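 Radioligand displacement on rat uterine membranes, 1 h incubation, filter-based scintillation counting. Chemicals were screened in duplicate at 25 uM, and those passing threshold were retested in concentration-response up to 50 uM. Loss of binding was fitted versus DMSO.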

Experiment [7] has as its target rat Acetylcholinesterase (AChE), Ache (gene 83817) (UniProt P37136). The experiment in a line: NVS_ENZ_rAChE: NovaScreen (NVS) Enzymatic Assay for rat Acetylcholinesterase (AChE) (AID 2283233). The gist of the method: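 Rat brain membrane acetylcholinesterase activity measured colorimetrically 0.33 h after compound addition, loss of signal relative to DMSO. Primary screen in duplicate at 25 uM; actives re-run as concentration-response with 50 uM top concentration.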

Experiment [8] has as its system rat Monoamine Oxidase, MAO-A, Central (MAOAC), gene 29253. The experiment in a line: NVS_ENZ_rMAOAC: NovaScreen (NVS) Enzymatic Assay for rat Monoamine Oxidase, MAO-A, Central (MAOAC) (AID 2283243).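 Further: potency refers to inhibition seen as signal drop below DMSO baseline.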 The gist of the method:
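Steps: rat brain protein extract dosed with test chemical (25 uM, duplicate, primary); incubated 1.5 h; radiolabelled product separated from substrate and counted. Signal loss versus DMSO scored as inhibition.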

Experiment [9] addresses human CYP4F12, CYP4F12 (gene 66002) (UniProt Q9HCS2). The experiment in a line: NVS_ADME_hCYP4F12: NovaScreen (NVS) CYP450-related Enzyme Activity (ADME) Assay for human CYP4F12 (AID 2283111). The method, boiled down: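 Cell-free fluorescence assay of recombinant human CYP4F12 activity on a specific substrate, read 0.5 h after dosing. Primary screen in duplicate at 10 uM, then concentration series for actives; loss of signal fitted against acetonitrile negative control.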

Experiment [10] concerns the target human Aurora Kinase A - serine/threonine-protein Kinase 6 (AurA), AURKA (gene 6790) (UniProt O14965). The experiment in a line: NVS_ENZ_hAurA: NovaScreen (NVS) Enzymatic Assay for human Aurora Kinase A - serine/threonine-protein Kinase 6 (AurA) (AID 2283142). The method, boiled down: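 Cell-free enzymatic assay with human Aurora A, 1 hour after dosing. Fluorescent substrate turnover detected after electrophoretic mobility shift separation of substrate and product. Screened at 25 uM, actives retested in concentration-response up to 50 uM.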

For experiment [11], the target named is human Fibroblast Growth Factor Receptor 1 (FGFR1), FGFR1 (gene 2260) (UniProt P11362). Briefly: NVS_ENZ_hFGFR1: NovaScreen (NVS) Enzymatic Assay for human Fibroblast Growth Factor Receptor 1 (FGFR1) (AID 2283159).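 On AC50: hits lower the signal so potencies describe inhibitors of the kinase.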 The method, boiled down:
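Cell-free recombinant kinase with fluorescent substrate, product separated by electrophoretic mobility shift; read 1 hour after dosing, loss of signal relative to DMSO. Initial screen in duplicate at 25 uM, actives followed in concentration series.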

The subject of a further experiment is rat CYP2B1, gene 24300. The experiment in a line: NVS_ADME_rCYP2B1: NovaScreen (NVS) CYP450-related Enzyme Activity (ADME) Assay for rat CYP2B1 (AID 2283117). The gist of the method: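 Recombinant rat CYP2B1 with fluorogenic substrate, read at 0.75 h. Primary screen in duplicate at 10 uM; compounds meeting threshold (e.g., 30% inhibition) re-run in concentration-response up to 20 uM. Fitted against acetonitrile control.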

Experiment [12] has as its target human Tyrosine Protein Kinase Receptor Tie-2 (Tie2), TEK (gene 7010) (UniProt Q02763). Briefly: NVS_ENZ_hTie2: NovaScreen (NVS) Enzymatic Assay for human Tyrosine Protein Kinase Receptor Tie-2 (Tie2) (AID 2283225). The gist of the method: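 Recombinant human Tie2 kinase activity was read cell-free by fluorescence with electrophoretic mobility shift, 1 hour after dosing. The screen used 25 uM in duplicate, then concentration-response up to 50 uM. Signal loss was scored against DMSO.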

Records with an inconclusive call do not appear. Calls of active or inactive are those of the source. How the source made its calls: active means hit-call score of the fitted dose curve at least 0.9, where 1 is the maximum; inconclusive means response in the unintended direction; inactive means score below 0.9.

human Acetylcholinesterase (AChE), ACHE (gene 43), sequence (P22303 whole entry, looked up): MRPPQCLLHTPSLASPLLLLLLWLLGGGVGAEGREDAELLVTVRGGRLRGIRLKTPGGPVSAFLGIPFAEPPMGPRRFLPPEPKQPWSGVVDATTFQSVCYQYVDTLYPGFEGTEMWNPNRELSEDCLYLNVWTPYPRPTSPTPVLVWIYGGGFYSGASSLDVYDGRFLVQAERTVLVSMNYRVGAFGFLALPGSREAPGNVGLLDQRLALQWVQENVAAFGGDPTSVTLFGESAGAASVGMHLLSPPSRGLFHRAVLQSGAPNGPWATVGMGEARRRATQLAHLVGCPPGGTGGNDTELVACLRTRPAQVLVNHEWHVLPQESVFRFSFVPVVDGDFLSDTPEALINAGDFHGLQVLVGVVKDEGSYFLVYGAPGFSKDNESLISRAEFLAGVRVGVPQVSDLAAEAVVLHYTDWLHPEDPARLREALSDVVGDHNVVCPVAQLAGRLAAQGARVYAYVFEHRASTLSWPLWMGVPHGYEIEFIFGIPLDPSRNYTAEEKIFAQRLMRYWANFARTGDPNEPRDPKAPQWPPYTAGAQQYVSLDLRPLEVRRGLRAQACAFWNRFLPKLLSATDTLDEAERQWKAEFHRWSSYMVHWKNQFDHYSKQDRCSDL
Androgen receptor (Homo sapiens), sequence (P10275 whole entry, looked up, the tested form may be a part): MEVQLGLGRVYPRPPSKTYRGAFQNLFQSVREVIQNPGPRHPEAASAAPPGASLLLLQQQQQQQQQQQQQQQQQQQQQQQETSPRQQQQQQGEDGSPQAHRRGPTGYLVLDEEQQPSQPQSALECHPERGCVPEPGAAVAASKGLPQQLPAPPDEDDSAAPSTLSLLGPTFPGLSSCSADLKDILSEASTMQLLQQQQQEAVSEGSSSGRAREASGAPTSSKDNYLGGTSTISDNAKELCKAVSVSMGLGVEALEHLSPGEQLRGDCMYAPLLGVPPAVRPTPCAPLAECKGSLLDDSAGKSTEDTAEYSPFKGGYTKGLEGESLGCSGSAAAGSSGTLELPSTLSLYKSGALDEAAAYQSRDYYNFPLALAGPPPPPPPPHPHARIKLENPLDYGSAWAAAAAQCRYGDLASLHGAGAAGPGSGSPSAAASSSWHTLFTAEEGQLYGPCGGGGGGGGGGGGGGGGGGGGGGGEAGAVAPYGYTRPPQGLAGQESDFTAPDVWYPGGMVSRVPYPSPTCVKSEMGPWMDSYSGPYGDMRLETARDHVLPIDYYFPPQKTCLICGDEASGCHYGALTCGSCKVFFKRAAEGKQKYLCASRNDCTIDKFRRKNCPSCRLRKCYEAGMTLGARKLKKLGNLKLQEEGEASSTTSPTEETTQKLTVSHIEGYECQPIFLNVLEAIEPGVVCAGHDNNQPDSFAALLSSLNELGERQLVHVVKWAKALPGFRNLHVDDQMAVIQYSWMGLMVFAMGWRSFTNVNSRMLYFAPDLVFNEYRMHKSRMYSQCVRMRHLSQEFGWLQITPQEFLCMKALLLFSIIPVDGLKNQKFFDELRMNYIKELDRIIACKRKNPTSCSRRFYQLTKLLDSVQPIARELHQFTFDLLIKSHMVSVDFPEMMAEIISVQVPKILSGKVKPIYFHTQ
rat CYP1A2, Cyp1a2 (gene 24297), sequence (P04799 whole entry, looked up): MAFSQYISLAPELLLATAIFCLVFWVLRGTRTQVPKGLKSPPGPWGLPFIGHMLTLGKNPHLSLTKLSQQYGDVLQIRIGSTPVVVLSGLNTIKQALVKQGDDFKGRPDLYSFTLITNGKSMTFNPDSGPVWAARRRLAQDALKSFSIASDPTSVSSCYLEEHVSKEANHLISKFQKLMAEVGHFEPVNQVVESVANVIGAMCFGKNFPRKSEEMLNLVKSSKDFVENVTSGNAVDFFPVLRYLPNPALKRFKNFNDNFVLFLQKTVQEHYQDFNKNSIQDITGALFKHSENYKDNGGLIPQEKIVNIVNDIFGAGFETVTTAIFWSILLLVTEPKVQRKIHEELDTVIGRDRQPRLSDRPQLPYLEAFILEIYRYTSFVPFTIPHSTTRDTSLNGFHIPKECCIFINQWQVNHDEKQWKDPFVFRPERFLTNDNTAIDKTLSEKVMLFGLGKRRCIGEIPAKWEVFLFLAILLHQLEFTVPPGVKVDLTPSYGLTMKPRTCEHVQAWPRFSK
rat Oxytocin Receptor (OXT), Oxtr (gene 25342), sequence (P70536 whole entry, looked up): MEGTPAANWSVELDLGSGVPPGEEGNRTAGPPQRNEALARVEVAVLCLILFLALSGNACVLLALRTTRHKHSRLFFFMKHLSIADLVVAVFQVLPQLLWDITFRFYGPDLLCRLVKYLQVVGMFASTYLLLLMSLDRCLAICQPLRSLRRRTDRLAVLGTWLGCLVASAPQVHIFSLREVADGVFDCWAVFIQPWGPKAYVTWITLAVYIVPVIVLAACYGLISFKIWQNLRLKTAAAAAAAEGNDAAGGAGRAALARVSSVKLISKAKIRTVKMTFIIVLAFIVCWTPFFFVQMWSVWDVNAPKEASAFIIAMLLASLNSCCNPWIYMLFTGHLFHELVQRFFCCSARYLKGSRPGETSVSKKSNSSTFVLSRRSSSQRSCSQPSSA
rat Acetylcholinesterase (AChE), Ache (gene 83817), sequence (P37136 whole entry, looked up): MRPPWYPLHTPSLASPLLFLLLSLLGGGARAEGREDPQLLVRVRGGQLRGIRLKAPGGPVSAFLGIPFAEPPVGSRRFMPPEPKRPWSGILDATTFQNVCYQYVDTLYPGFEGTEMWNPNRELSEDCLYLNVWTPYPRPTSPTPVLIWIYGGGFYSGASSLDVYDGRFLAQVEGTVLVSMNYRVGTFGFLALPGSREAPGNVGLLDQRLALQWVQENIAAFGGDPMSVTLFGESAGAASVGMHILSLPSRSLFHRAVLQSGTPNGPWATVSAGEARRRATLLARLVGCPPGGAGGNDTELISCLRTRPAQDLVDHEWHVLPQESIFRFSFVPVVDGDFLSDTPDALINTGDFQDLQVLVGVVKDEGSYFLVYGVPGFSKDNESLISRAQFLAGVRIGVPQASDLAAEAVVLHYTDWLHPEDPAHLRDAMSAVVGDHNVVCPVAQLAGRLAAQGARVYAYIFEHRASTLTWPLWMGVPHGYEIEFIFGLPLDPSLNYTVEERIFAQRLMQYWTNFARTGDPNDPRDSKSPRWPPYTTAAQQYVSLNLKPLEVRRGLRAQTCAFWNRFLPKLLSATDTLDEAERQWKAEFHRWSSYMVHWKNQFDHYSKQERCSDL
human Fibroblast Growth Factor Receptor 1 (FGFR1), FGFR1 (gene 2260), sequence (P11362 whole entry, looked up): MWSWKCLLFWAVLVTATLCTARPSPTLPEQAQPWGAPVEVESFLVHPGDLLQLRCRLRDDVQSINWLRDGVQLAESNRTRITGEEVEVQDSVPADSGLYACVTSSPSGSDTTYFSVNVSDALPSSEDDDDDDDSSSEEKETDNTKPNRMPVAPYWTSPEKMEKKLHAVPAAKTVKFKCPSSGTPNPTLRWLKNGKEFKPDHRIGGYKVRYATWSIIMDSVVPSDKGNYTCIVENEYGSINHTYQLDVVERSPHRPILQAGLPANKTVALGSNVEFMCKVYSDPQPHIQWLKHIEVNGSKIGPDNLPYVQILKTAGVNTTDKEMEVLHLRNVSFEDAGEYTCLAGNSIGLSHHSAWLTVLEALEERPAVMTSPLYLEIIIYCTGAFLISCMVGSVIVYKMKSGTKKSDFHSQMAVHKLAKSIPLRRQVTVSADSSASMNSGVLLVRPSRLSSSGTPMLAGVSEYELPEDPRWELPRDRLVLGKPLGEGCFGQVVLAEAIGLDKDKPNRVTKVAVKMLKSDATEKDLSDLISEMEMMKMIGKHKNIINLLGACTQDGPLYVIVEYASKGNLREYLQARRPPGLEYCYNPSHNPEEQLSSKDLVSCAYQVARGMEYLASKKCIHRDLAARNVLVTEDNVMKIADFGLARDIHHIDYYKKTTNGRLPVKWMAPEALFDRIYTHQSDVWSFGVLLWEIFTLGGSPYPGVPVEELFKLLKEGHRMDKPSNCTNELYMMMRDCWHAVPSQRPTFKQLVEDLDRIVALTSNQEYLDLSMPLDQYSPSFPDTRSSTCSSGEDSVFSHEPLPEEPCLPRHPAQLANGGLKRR
human Raf-1 Proto-Oncogene, serine/threonine Kinase (RAF1), RAF1 (gene 5894), sequence (P04049 whole entry, looked up): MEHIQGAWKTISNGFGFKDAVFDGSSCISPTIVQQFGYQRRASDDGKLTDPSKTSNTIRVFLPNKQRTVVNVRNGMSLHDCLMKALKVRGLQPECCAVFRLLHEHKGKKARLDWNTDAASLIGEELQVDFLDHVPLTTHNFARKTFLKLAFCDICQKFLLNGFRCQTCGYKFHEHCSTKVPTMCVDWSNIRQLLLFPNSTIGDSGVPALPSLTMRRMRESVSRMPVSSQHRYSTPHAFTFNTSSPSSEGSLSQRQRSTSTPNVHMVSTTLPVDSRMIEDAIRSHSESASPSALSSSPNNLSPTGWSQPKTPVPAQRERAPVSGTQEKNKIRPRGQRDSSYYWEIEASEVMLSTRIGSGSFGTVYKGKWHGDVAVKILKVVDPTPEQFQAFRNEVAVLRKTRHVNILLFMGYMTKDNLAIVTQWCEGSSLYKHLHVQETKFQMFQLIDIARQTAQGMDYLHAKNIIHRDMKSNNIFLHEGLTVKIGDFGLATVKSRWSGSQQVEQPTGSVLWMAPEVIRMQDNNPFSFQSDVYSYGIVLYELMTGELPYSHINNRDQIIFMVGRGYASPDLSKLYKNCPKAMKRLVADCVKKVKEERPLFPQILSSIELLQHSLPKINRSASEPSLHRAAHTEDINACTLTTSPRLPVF
human Aurora Kinase A - serine/threonine-protein Kinase 6 (AurA), AURKA (gene 6790), sequence (O14965 whole entry, looked up): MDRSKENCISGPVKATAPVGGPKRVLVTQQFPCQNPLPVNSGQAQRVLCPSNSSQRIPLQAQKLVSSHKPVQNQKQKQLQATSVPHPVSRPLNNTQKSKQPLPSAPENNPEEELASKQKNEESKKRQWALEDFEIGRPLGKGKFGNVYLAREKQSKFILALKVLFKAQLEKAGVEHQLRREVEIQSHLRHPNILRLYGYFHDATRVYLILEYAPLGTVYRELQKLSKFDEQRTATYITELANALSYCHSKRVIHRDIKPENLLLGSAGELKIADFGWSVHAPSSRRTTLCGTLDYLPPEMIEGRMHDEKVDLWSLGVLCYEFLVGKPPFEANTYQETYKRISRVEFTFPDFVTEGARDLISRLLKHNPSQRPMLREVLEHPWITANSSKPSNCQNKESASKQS

As usually defined, the AC50 is the concentration giving half of the maximal activity seen. For the molecule `O=C(O)c1cccc(N(Cc2cccnc2)c2ccc(OC(F)F)c(OC(F)F)c2)c1`, the call in [1], in experiment [3] and in experiment [4] was inactive. Also, the AC50 in [2] was 8.26 µM (active).

As to `O=c1cccc[nH]1`, the result in [1] was inactive.

Turning to `CCC(C)c1cc([N+](=O)[O-])cc([N+](=O)[O-])c1OC(=O)OC(C)C` (stereo unspecified), the call in [1] and in experiment [5] was inactive.

As for `CCCN(CCC)C(=O)SCC`, the molecule was called inactive in [1], in [2] and in experiment [6].

As for `O=S1(=O)CC(Cl)(Cl)C(Cl)(Cl)C1`, the call in experiment [1], in experiment [5] and in experiment [8] was inactive. Also, the AC50 in experiment [7] is 26.1 µM (active).

Turning to `NC(=O)c1nc(-c2cccc(-c3cc(F)ccc3OCC(F)(F)C(F)(F)F)c2)n[nH]1`, the molecule was classed as inactive in [1] and in experiment [9].

As for `Cc1cc(CCN2CCN(c3nsc4ccccc34)CC2)cc2c1NC(=O)CC2(C)C`, the result in [1], in experiment [2], in experiment [10], in [11], in experiment [3] and in experiment [7] was inactive.

As for `CCCCCCCCCCCCCC[P+](CCCC)(CCCC)CCCC`, the result in experiment [1] was inactive. Moreover, the AC50 is 6.5 µM (active) in the experiment on rat CYP2B1, gene 24300; 5.1 µM (active) in [11]; 15.3 µM (active) in experiment [12].
